# The supplement of paper PMC3334620
# In all, about 33,000 sequences were measured (“E-score (-0.5 to 0.5)”: median about -0.056, highest 2% from about 0.38 on). Only a selection was taken, and the highest values are over-represented in it overall.
# Target: Stb4 (UniProt P50104)
# Assay: PBM E-score (8-mer binding enrichment) (E-score (-0.5 to 0.5)); higher = stronger / more preferred TF binding
# Conditions: protein concentration: 200 nM; construct: GST-DNA-binding domain
# Method: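 Universal 'all 10-mer' protein binding microarrays (Agilent AMADID 015681) probed with GST-tagged S. cerevisiae TFs (full-length or DBD) made by in vitro transcription/translation (PURExpress), about 100-200 nM. Bound TF was detected with fluorescent anti-GST. Each ungapped 8-mer (which stands for itself and its reverse complement) is scored by the PBM enrichment score (E-score), a modified Wilcoxon-Mann-Whitney statistic from -0.5 to +0.5, computed with the Universal PBM Analysis Suite. Scale: above 0.35 generally sequence-specific binding.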
# Sequence of UniProt P50104 (P50104 whole entry): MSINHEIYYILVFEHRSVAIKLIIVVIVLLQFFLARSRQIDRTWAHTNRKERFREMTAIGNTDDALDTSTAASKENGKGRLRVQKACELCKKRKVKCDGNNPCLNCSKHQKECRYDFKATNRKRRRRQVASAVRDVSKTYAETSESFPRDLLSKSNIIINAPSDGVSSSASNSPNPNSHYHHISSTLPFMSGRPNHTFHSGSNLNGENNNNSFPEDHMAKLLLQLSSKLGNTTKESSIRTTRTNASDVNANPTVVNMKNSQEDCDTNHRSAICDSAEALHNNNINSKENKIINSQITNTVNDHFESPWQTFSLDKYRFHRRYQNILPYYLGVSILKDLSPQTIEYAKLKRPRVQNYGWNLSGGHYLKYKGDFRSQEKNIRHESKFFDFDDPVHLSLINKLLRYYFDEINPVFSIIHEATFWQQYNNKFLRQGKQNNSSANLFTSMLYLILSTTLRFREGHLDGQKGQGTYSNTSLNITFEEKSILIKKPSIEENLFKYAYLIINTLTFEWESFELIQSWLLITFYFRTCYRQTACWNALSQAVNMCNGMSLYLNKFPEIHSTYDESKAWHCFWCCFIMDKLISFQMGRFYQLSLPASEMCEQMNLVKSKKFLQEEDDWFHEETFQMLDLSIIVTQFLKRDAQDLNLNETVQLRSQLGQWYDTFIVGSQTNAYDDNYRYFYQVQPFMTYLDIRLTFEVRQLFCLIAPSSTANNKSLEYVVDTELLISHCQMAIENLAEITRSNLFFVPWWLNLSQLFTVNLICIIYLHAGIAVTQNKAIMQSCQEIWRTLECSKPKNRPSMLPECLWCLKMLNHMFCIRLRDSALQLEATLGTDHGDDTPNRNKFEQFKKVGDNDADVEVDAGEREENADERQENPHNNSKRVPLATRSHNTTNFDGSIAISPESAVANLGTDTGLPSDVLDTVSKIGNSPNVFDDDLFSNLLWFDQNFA
row,Sequence,PBM E-score
1,TAACCGCA,0.154
2,GTCGGTTA,0.343
3,ACTTTGGC,0.123
4,CACCCCAC,0.0245
5,CACGGATC,0.35
6,TGGGATAA,-0.182
7,ATTTTCGC,-0.0335
8,CGCCGAAA,0.34
9,CACCTCGC,0.0165
10,CGCCTCCC,-0.0433
11,GAATCCGC,0.206
12,GGTTCCAA,0.196
13,GACGTACC,-0.0237
14,AACTGTGC,-0.157
15,CAGGATAA,-0.12
16,ACGAGGGA,-0.0722
17,AGCCGGGC,0.166
18,AGTTCGGC,0.357
19,GATCGGGC,0.22
20,GTGGTGAA,0.0732
21,CATACGGG,0.152
22,AACCCGAT,0.285
23,ACGGCCAG,-0.124
24,CGCATCCG,0.408
25,GTCGGCAC,0.361

row,Sequence,PBM E-score
1,ATACCCGC,0.328
2,ACTTTTCG,0.0867
3,CAGCCGAG,0.409
4,ACGGGTAA,0.328
5,CCGCAAGA,0.151
6,CGGATCAG,0.33
7,CAGGATTA,0.00923
8,CGAGATAG,0.00411
9,GGGATAAC,0.0907
10,GTCCGAAA,0.337
11,CCTTGTGA,-0.0811
12,CCCGGGAC,0.387
13,GGTCGGGA,0.368
14,GTCTAGAC,-0.342
15,GCGGGTAA,0.325
16,CACTTCCA,-0.0868
17,CTGCCAAC,-0.1
18,AAGTGCAG,-0.212
19,GGAGGATA,-0.0736
20,ACTCCCGA,0.411
21,GGTGCCGA,0.402
22,TGGATGAA,-0.185
23,AGACCCGG,0.305
24,CAATCCGC,0.191
25,ACCGAATA,0.215

row,Sequence,PBM E-score
1,GCACGGAA,0.327
2,CCTGGTCC,-0.116
3,AACCGACG,0.304
4,ATTTGAGG,-0.0518
5,ATCCGCGA,0.247
6,GTTTGCAA,-0.113
7,ATCCGGAA,0.436
8,GCCTCGAA,-0.0521
9,CGAGTTGC,0.0987
10,CCGGGTAA,0.418
11,CCCTCGCA,-0.0413
12,CAGAGCCG,0.237
13,AATCCCGA,0.431
14,AGCGTAGG,-0.0217
15,AAATGGGG,-0.344
16,ACCGGACG,0.146
17,CAGGAAAA,-0.0586
18,ATTCGGAG,0.324
19,CCCTCGGC,0.399
20,GTTCCCAA,-0.009
21,CTACCCAA,-0.209
22,CCTCGGAG,0.408
23,CTCGGATC,0.481
24,TACTTCTA,-0.254
25,CAGTTCGG,0.409

row,Sequence,PBM E-score
1,GAGTCAAC,0.0604
2,ATATTCCG,0.393
3,TCAGCCGA,0.385
4,ATAGCAAT,-0.185
5,GAATCCAC,-0.134
6,ATACGAAT,-0.0803
7,CCTATCCG,0.391
8,GAGGAGGC,-0.196
9,AGGGTAGA,-0.166
10,CCGAAAAA,0.434
11,TGATATCA,-0.281
12,AACGGATC,0.306
13,TCAGAAGA,-0.217
14,TGAGTGAA,-0.295
15,ATCTCGGA,0.461
16,ATTCCGAA,0.464
17,AGATGAAG,-0.0847
18,CCGAGGCA,0.396
19,GTTTCGTA,0.128
20,AAAGCCCT,-0.106
21,CGATGATA,0.122
22,CAACCATA,-0.251
23,CTTCGGGA,0.439
24,ATCCGATC,0.428
25,AATCCGTA,0.12

row,Sequence,PBM E-score
1,CCAACTTA,-0.00182
2,CCGATCCG,0.445
3,GAGAGACC,-0.122
4,GGGATAGA,-0.0799
5,GCCGACTA,0.166
6,GCGTCGGA,0.449
7,ACCGCGTG,0.053
8,CCCATTAC,-0.104
9,ATGCTGAG,-0.229
10,GTATCCTA,-0.107
11,GATTCGAC,-0.233
12,ACTCCCGG,0.372
13,CTTGCCTA,-0.286
14,AGGTCCGA,0.304
15,TAGTCGGA,0.405
16,AGATAAAC,0.00284
17,CACGAACC,-0.198
18,CTTTCGAC,-0.172
19,AGGTTGCG,-0.269
20,GAACGCGA,-0.0119
21,ACGAAGTC,-0.264
22,ATAACCGA,0.388
23,CGCTCGTA,-0.176
24,GCCGGACA,0.154
25,TAGCCCGA,0.245

row,Sequence,PBM E-score
1,TACCCGGA,0.415
2,CCGGTAGA,0.264
3,CTCGGGCA,0.325
4,CGGAAATC,0.366
5,CCCGAGGC,0.388
6,ACTCGGTC,0.204
7,AGGCGGAA,0.278
8,GAGTACCC,0.0867
9,CCGAATTC,0.398
10,AGGAAGTA,0.112
11,CAACTCAA,-0.0984
12,TCGGATCA,0.46
13,AGTTCCCC,0.138
14,ACTCATTG,-0.0916
15,CCACTTGA,-0.0304
16,CACCCGGC,0.277
17,ATCGGCAA,0.366
18,ATCCACGG,0.109
19,GTAAGCAC,-0.144
20,ATCTATGG,-0.184
21,CCGTTCCA,0.183
22,ACTCTCCT,-0.272
23,CCGCCAAG,-0.059
24,ACCTCGGG,0.421
25,AAGCCGAG,0.401

row,Sequence,PBM E-score
1,GTCTAAAA,-0.0585
2,CTCGGAGA,0.406
3,CAAGAAAG,-0.0821
4,GCTTCGGA,0.439
5,CGAGGATA,0.0376
6,CTCCGATA,0.275
7,TAGCCTCA,-0.198
8,ACCGAAAC,0.372
9,CGATTATC,0.15
10,CCCGAGAA,0.44
11,CCGAGCCG,0.468
12,AGGTTCGC,0.0812
13,CGGAACTA,0.449
14,GTCGGAAA,0.453
15,CCCCGACA,0.16
16,ATACCGAC,0.167
17,ATATCGGG,0.306
18,CCCCCCTA,-0.178
19,CAGAAGTC,-0.174
20,CCGACTAA,0.29
21,ATCAACAC,-0.101
22,GTAAGTAC,0.00926
